Hits are enriched below; roughly 9.5% of the tested compounds scored in any of these assays.
ALDH1A1 inh = blocks purified human ALDH1A1 activity; actives 7.3% (n = 220,000); Potency, µM (series often up to 75.3 µM), for the others: at the highest dose activity, negative = inhibition, actives largely listed as inhibitors; P00352; Purified ALDH1A1, NADH fluorescence, propionaldehyde substrate; active means well fitted inhibition curve with a large enough effect, not every such curve was filed as active; inconclusive means small, poorly fitted or top-dose-only effect, or another doubt; inactive means no such curve, though single readings can be large or run the other way;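 further: plate controls were no enzyme wells and a reference inhibitor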
NPSR antagonist = antagonists of human neuropeptide S receptor cAMP signaling; CHO-NPSR cells, cAMP TR-FRET, antagonist mode; Potency, µM (highest dose often 38.3 µM), for inactives: at the highest dose activity change, negative = inhibition, hits mostly inhibitors; actives 1% (n = 220,000); AID 1461; further: nearly all actives have a fitted effect of over 50% in size
Tau ThT inhib = blocks human tau fibril formation measured by thioflavin T; recombinant tau K18 P301L, heparin-induced fibrillization, ThT fluorescence; Potency, µM (top dose mostly 57.4 µM), without a hit: at the top dose activity, negative = inhibition, actives largely listed as inhibitors; actives 2.1% (n = 270,000); AID 1460; further: nearly all actives have a fitted effect of over 55% in size
Target sequence (P10636 561-689 P618L limits assumed): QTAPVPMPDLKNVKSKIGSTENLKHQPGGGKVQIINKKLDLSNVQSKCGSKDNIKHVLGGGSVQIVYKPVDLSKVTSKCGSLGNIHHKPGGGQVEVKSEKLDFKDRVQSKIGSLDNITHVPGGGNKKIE
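Tau K18 P301L fragment (15 uM unlabeled plus 0.24 uM Alexa 594-labeled) in 100 mM sodium acetate pH 7 with compound, fibrillization induced by 20 uM heparin for 6 hr at 37 C. Thioflavin T (30 uM) added, fluorescence read after 1 hr (ex 450, em 510 nm).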
Tau fluor cs = counter-screen for tau fibril formation inhibitors; Potency, µM (top dose mostly 57.7 µM), without a hit: top-dose activity change, negative = decrease; actives 0.93% (n = 280,000); tau K18 P301L Alexa594 fluorescence, heparin fibrillization; further: nearly all actives have a fitted effect of over 55% in size
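Human tau K18 P301L (15 uM unlabeled, 0.24 uM Alexa 594-labeled) in 100 mM sodium acetate pH 7 with 20 uM heparin, 6 hr at 37 C. ThT 30 uM added, 1 hr ambient; Alexa 594 FP and total fluorescence read at 555/632 nm.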
HPGD block = HPGD (human) dehydrogenase inhibition. purified HPGD, NADH fluorescence kinetic, PGE2 substrate. actives 4.3% (n = 150,000). Potency, µM, for the others: at the top dose activity change, negative = inhibition, most hits filed as inhibitors; active means well fitted inhibition curve with a large enough effect, not every such curve was filed as active; inconclusive means small, poorly fitted or top-dose-only effect, or another doubt; inactive means no such curve, though single readings can be large or run the other way
Target sequence (P15428 whole entry, looked up): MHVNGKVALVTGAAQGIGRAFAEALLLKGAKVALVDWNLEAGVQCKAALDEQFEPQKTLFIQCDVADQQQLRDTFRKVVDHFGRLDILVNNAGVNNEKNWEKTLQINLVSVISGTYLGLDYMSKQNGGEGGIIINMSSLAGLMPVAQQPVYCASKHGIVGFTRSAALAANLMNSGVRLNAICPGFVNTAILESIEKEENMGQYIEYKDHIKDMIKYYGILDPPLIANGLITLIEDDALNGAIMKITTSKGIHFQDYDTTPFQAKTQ
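NADH formation kinetics: reaction with 30 uM PGE2 and 1 mM NAD+ (final), 20 nM enzyme, Tris-HCl pH 8 with Tween 20, after 15 min compound preincubation at room temperature. Fluorescence change, last versus first of five reads.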
Tau fibril FP = blocks human tau fibril formation measured by polarization; P10636; K18 P301L tau heparin fibrillization, Alexa594 FP, 6 h; Potency, µM (highest dose often 57.7 µM), for the others: top-dose activity, negative = inhibition, hits mostly inhibitors; actives 0.39% (n = 280,000); AID 1468; further: nearly all actives have a fitted effect of over 55% in size
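Human K18 P301L fragment (15 uM unlabeled plus 0.24 uM Alexa 594-labeled) in 100 mM sodium acetate pH 7 with compound, aggregation induced by 20 uM heparin for 6 hr at 37 C. ThT (30 uM) added for 1 hr, then Alexa 594 FP read.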
Numbers without * were called inactive; [ ] = another dose, or the depositor's remark. Unless noted, the call rests on the fitted dose curve; in most records, active means well fitted curve in the direction sought with a large enough effect; inconclusive means small, poorly fitted or top-dose-only effect, or another doubt; inactive means no such curve, though single readings can be large; an effect the other way counts as inactive or inconclusive. Unless noted, on the % scale 0 is the no-effect control and ±100 the full control effect; potency means the concentration at half of the fitted maximal effect.

`Cc1ccc(-c2nc3nc(C)cc(N4CCN(c5cc(Cl)ccc5C)CC4)n3n2)cc1` gave Tau ThT inhib -12.7%, Tau fluor cs 0.9% and Tau fibril FP 0.0%.
O=C(Cc1cccs1)N/N=C/C=C\c1ccco1 was read as ALDH1A1 inh 25.1µM*, NPSR antagonist -4.9%[46.1 µM], Tau ThT inhib inconclusive, Tau fluor cs -10.5%, HPGD block -19.8% and Tau fibril FP inconclusive.
C[C@]12CC[C@H]3c4ccc(O)cc4CC[C@@H]3[C@H]1CC[C@@H]2OC(=O)CCC1CCCC1 was read as ALDH1A1 inh 9.8%[13.5 µM] and HPGD block -10.1%.
For Cc1ccc(-n2[nH]c(C)c(/C=N/n3c(C)nc4ccccc4c3=O)c2=O)cc1 the results were ALDH1A1 inh inconclusive, NPSR antagonist -18.2%[46.1 µM], Tau ThT inhib 25.1µM*, Tau fluor cs -29.2%, HPGD block inconclusive and Tau fibril FP inconclusive.
For Cc1cc(=O)oc2cc(OCC(=O)N/N=C/c3cc([N+](=O)[O-])ccc3O)ccc12 the results were ALDH1A1 inh inconclusive, NPSR antagonist 6.8%, Tau ThT inhib 3.55µM*, Tau fluor cs -19.3%, HPGD block -24.7% and Tau fibril FP -7.4%.
C=CC[C@@H]1C=C[C@@H](O/N=C(/C)CCC(=O)OC[C@@H]2O[C@H](c3ccccc3)C=C[C@@H]2Oc2ccc(OC)cc2)[C@@H](CO)O1 was read as ALDH1A1 inh 2.6%[13.5 µM], Tau ThT inhib inconclusive, Tau fluor cs -12.1%[11.6 µM] and Tau fibril FP -1.5%[11.6 µM].
CCCN1Cc2cccc(C(=O)NCCCOC(C)C)c2C1=O was read as ALDH1A1 inh 22.4µM*, NPSR antagonist -5.4%[46.1 µM], Tau ThT inhib -4.9%, Tau fluor cs -14.1%, HPGD block -9.5% and Tau fibril FP -2.2%.
Screening COC(=O)c1ccc(C2c3c(oc4ccccc4c3=O)C(=O)N2CCCN2CCOCC2)cc1 (centres undefined) returned ALDH1A1 inh inconclusive, NPSR antagonist -3.3%[46.1 µM], Tau ThT inhib -7.2%, Tau fluor cs 2.0%, HPGD block -11.7% and Tau fibril FP -2.2%.
Screening O=C(OCn1ncc(Cl)c(Cl)c1=O)c1ccccc1Cl returned ALDH1A1 inh 2µM*, NPSR antagonist 5.01µM*, Tau ThT inhib 14.1µM*, Tau fluor cs -14.5%, HPGD block -28.2% and Tau fibril FP -20.0%.
COC(=O)C1=NN(N=O)C2(CC(=O)N(c3cc(C)cc(C)c3)C2=O)C1 (centres undefined) was read as ALDH1A1 inh 8.91µM*, NPSR antagonist 6.6%[46.1 µM], Tau ThT inhib 5.7%, Tau fluor cs 5.7%, HPGD block 31.6µM* and Tau fibril FP -3.9%.
COc1cccc(Nc2ccc(Nc3cccc(OC)c3)nn2)c1 was read as ALDH1A1 inh -2.5%, NPSR antagonist -25.0%[46.1 µM], Tau ThT inhib inconclusive, Tau fluor cs 12.6µM*[quencher], HPGD block -5.2% and Tau fibril FP 8.8%.
Screening Cc1ccc(Nc2nc(-c3ccncc3)nc3ccccc23)cc1 returned ALDH1A1 inh inconclusive, NPSR antagonist 20.4%, Tau ThT inhib -2.1%, Tau fluor cs -20.1% and Tau fibril FP -8.0%.
Screening NC(=O)NC(=O)COC(=O)c1ccc(Cl)c(S(=O)(=O)N(Cc2ccccc2)c2ccc(Cl)cc2)c1 returned ALDH1A1 inh -7.7%, NPSR antagonist inconclusive, Tau ThT inhib -7.4%, Tau fluor cs inconclusive, HPGD block -6.1% and Tau fibril FP 11.2µM*.
Screening Cc1nnc(NC(=O)C2CCCN(c3ncccn3)C2)s1 (centres undefined) returned ALDH1A1 inh 1.2%, NPSR antagonist -1.0%[46.1 µM], Tau ThT inhib -2.3%, Tau fluor cs 3.0%, HPGD block -13.2% and Tau fibril FP -1.6%.
`CCOc1ccc(C2c3c(oc4cc(C)c(C)cc4c3=O)C(=O)N2CCCN2CCOCC2)cc1` (centres undefined) gave ALDH1A1 inh 7.94µM*, NPSR antagonist -13.1%[46.1 µM], Tau ThT inhib inconclusive, Tau fluor cs -11.0%, HPGD block -18.6% and Tau fibril FP 3.0%.
O=C(Cc1coc(-c2ccc(F)cc2)n1)NC1CCCCC1 was read as ALDH1A1 inh 8.6%, NPSR antagonist -23.0%[46.1 µM], Tau ThT inhib -4.0%, Tau fluor cs 1.3%, HPGD block 17.8µM* and Tau fibril FP 5.2%.
Screening COc1cc2c(cc1OC)C(C(=O)NCCN(C)C)C(c1cccs1)N(C)C2=O (centres undefined) returned ALDH1A1 inh 10.8%, NPSR antagonist 15.9%, Tau ThT inhib -7.8%, Tau fluor cs -8.5% and Tau fibril FP -3.9%.
`Oc1ccc(/C=C/c2nc(-c3ccccc3O)n(-c3ccccc3)n2)c(O)c1` gave Tau ThT inhib inconclusive, Tau fluor cs 5.62µM*[quencher] and Tau fibril FP inconclusive.
Cc1ccc(S(=O)(=O)Oc2ccc(/C=C(/NC(=O)c3ccccc3)C(=O)NCC(=O)O)cc2)cc1 was read as ALDH1A1 inh 5.01µM*, NPSR antagonist -0.2%, Tau ThT inhib -13.7%, Tau fluor cs -11.7% and Tau fibril FP -5.5%.
O=C(Nc1ccc(-c2nc3ccccc3[nH]2)cc1)c1ccc2c(c1)OCO2 was read as ALDH1A1 inh -2.7%, NPSR antagonist -12.9%[46.1 µM], Tau ThT inhib inconclusive, Tau fluor cs -24.2%, HPGD block -27.1% and Tau fibril FP 5.8%.
Cc1ccc(S(=O)(=O)c2nc(C)oc2N2CCOCC2)cc1 was read as ALDH1A1 inh -8.6%, NPSR antagonist 1.3%, Tau ThT inhib -17.4%, Tau fluor cs -13.4% and Tau fibril FP -2.8%[2.34 µM].
O=c1c(F)cn(C2CCCO2)c(=O)n1Cc1c(Cl)cccc1Cl (centres undefined) was read as ALDH1A1 inh -1.2%, NPSR antagonist -15.6%[46.1 µM], Tau ThT inhib -2.7%, Tau fluor cs -2.9%, HPGD block 15.8µM* and Tau fibril FP -1.1%.
CN1Cc2c(N3CCOCC3)nc(SCCC#N)c(C#N)c2CC1(C)C was read as NPSR antagonist 1.9%, Tau ThT inhib inconclusive, Tau fluor cs -7.5% and Tau fibril FP inconclusive.
For CC1(C)Oc2cc3c(cc2O1)OC(C)(C)O3 the results were ALDH1A1 inh 7.8%[13.5 µM], Tau ThT inhib 1.2%[11.5 µM], Tau fluor cs 1.6%[11.6 µM] and Tau fibril FP 4.9%[11.6 µM].
